Screening data deposited in PubChem by National Center for Advancing Translational Sciences (NCATS).
Giardia kill: Small Molecules that selectively kill Giardia lamblia: qHTS; actives 0.15% (n = 340,000); Giardia lamblia trophozoite viability; activity change, % at 7.66 µM, hits read low; in the data active means activity change below about -80%; inconclusive means between about -30% and that limit;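 further: parasites exposed to compound for two days anaerobically before the ATP read; on the % scale 0 is the no-effect control and ±100 the full control effect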
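Giardia trophozoites, 100 cells per well, were exposed to compounds for 48 hrs at 37 deg C under anaerobic conditions; viability was then read as ATP content by bioluminescence after 15-30 min at room temperature.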
IL-1B inflam inh: qHTS for Inhibitors of Inflammasome Signaling: IL-1-beta AlphaLISA Primary Screen | THP-1 LPS/ATP IL-1B secretion, AlphaLISA, 16 h; hits give low values | activity change, % at 57.5 µM | actives 4.7% (n = 360,000) | AID 743279, 2014; in the data active means activity change below about -50%; inconclusive means mostly about -30% to -49%; further: on the % scale 0 is the no-effect control and ±100 the full control effect
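THP-1 cells pretreated 1 hr with compounds (up to 57.5 uM final), then stimulated with LPS (250 ng/mL final) plus ATP (1.25 mM final); secreted IL-1B measured by AlphaLISA after 16 hr, decreased signal indicating inhibition.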
HT1080-NT tox: qHTS for induction of synthetic lethality in tumor cells producing 2HG: qHTS for the HT-1080-NT fibrosarcoma cell line; Potency, µM (doses to about 46.1 µM), without a hit: at the top dose activity, negative = less viability, most hits filed as cytotoxic; actives 1.6% (n = 360,000); HT-1080-NT fibrosarcoma viability, CellTiter-Glo ATP luminescence, 48 h;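 further: NT is the 2HG producing partner of a matched IDH1 knockdown line; potency means the concentration at half of the fitted maximal effect; 0% = DMSO-treated cells and -100% = media-only wells without cells; nearly all actives have a fitted effect of over 55% in size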
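Read-out is CellTiter-Glo luminescence after 10 minutes at room temperature, following 48 hours' compound treatment of HT-1080-NT cells (750 cells/well, RPMI, 5% FBS, 37 degrees C).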
HT1080 IDH1KD tx: qHTS for induction of synthetic lethality in tumor cells producing 2HG: qHTS for the HT-1080-IDH1KD cell line; HT-1080 IDH1 knockdown viability, ATP luminescence, 48 h; Potency, µM (top dose mostly 46.1 µM), without a hit: top-dose activity, negative = toxicity, actives largely listed as cytotoxic; actives 2% (n = 360,000); AID 686971, 2013;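 further: potency means the concentration at half of the fitted maximal effect; 0% = DMSO wells and -100% = cell-free medium wells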
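After a 2 h attachment period, IDH1KD HT-1080 cells took pin-transferred compound for 48 h at 37 °C; ATP-based luminescence after 10 min room-temperature reagent incubation reported viability.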
HepG2 viability: qHTS for Inhibitors of TGF-b: Cytotox Counterscreen; HepG2 CAGA-GFP viability, ATP luminescence, 18 h; Potency, µM (series often up to 46.1 µM), inactives show at the top dose activity change, negative = cytotoxicity, hits mostly cytotoxic; actives 0.76% (n = 410,000); further: potency means the concentration at half of the fitted maximal effect
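CellTiter-Glo luminescence gave cytotoxicity after 18 hours at 37 degrees C. The cells were HepG2 CAGA-GFP in 1% FBS DMEM, stimulated with 500 pg/mL TGF-beta after compound addition. %Activity was normalised to no-cell wells (complete cell-killing) and DMSO (no toxicity), and curves were fitted and classified.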
TGFb SMAD3 inh: qHTS for Inhibitors of TGF-b; HepG2 CAGA-GFP TGF-b/SMAD3 reporter, GFP fluorescence, 18 h; TGF-beta stimulated, 500 pg/mL final; Potency, µM (top dose mostly 46.1 µM), inactives show top-dose activity, negative = inhibition, actives largely listed as inhibitors; actives 1.2% (n = 410,000); AID 588855, 2011; further: potency means the concentration at half of the fitted maximal effect; on the % scale 0 is the no-effect control and ±100 the full control effect; nearly all actives have a fitted effect of over 65% in size
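Smad-responsive CAGA-GFP expression was quantified in HEPG2 cells exposed to compounds and 500 pg/mL final TGF-beta for 18 h at 37 degrees C; unstimulated wells defined full inhibition.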
* marks the source's active call; other numbers are inactive results; i = inactive; ? = inconclusive; / = no result given; ! = a repeat was not active. The list is not random: actives were taken first. Their share in the collection is about 6.5%. Unless noted, the call rests on the fitted dose curve; in most records, active means well fitted curve in the direction sought with a large enough effect; inconclusive means small, poorly fitted or top-dose-only effect, or another doubt; inactive means no such curve, though single readings can be large; an effect the other way counts as inactive or inconclusive.

SMILES	Giardia kill	IL-1B inflam inh	HT1080-NT tox	HT1080 IDH1KD tx	HepG2 viability	TGFb SMAD3 inh
COc1ccccc1C1C(C(N)=O)=C(C)Nc2ncnn21 (stereo not drawn)	-13.2	-25.8	-6.1%	-6.6%	-4.2%	-2.1%
O=C(CC12CC3CC(CC(Br)(C3)C1)C2)NC1=NCCS1	-12.8	21.3	-12.4%	1.7%	16.4%	-11.9%
CS(=O)(=O)c1ccc(C(=O)OCC(=O)NC(=O)Cc2ccccc2)cc1	4.9	18.3	10.1%	16.3%	4.5%	21.4%
O=C(CCCN1C(=O)/C(=C/c2ccccc2Cl)SC1=S)NNC(=O)c1ccc(Cl)cc1	-9.6	-19.9	16.7%	6.7%	-0.2%	0.8%
CCOC(=O)c1sc(NC(=O)c2cccc(S(=O)(=O)N3CCN(C)CC3)c2)cc1C	-23.8	7.7	?	?	-21.4%	-8.0%
COc1cccc(/C=N/NC(=O)c2cc(-c3cccn3C)n[nH]2)c1	-19.4	-52.9*	-4.0%	-3.4%	-11.8%	2.4%
CCOc1ccc(NC(=O)NNC(=O)COc2ccc3ccccc3c2)cc1	25.5	-2.7	0.0%	13.5%	-4.2%	9.4%
COc1ccc(C)cc1-n1c(-c2ccc(Cl)cc2)cc2c1CC(C)(C)CC2=O	/	/	/	/	-14.6%	0.3%
O=S1(=O)CCOC[C@H](Cc2ccccc2)N1Cc1ccccc1F	12.9	-15.7	10.5%	9.8%	2.4%	?
Cc1c(C(=O)OCC(O)=C(C#N)c2nc3ccccc3[nH]2)oc2ccc(Br)cc12	10.8	19.4	3.4%	3.3%	-10.4%	-0.4%
COc1ccc(CN2CCCC(CO)(Cc3ccc(F)cc3)C2)cc1C (stereo not drawn)	6.1	-60.9*	-1.1%	-15.5%	-53.4%	-10.4%
CC(=O)N1c2ccc(S(=O)(=O)N3CCC(C(=O)Nc4cc(C)ccn4)CC3)cc2CC1C (stereo not drawn)	0.4	-3.0	-2.8%	-5.1%	0.9%	-3.8%
CC(C)(C)c1cc(NC(=O)C2(C)CCN2C(=O)C2(c3ccccc3)CCCC2)no1 (stereo not drawn)	/	13.3	23.8%	28.9%	19.6%	0.3%
CCCN1CCc2c(sc(NC(=O)c3ccc(S(=O)(=O)N(C)c4ccccc4)cc3)c2C(=O)NC)C1	2.8	-60.0*	?	?	-22.1%	40.7%
C[C@]12CCC(=O)C=C1CC[C@@H]1[C@@H]2[C@@H](O)C[C@@]2(C)[C@H]1CC[C@]2(O)C(=O)CO	-2.2	-58.1*!	25.0%	?	3.5%	13.6%
CCN(CC)S(=O)(=O)c1ccc(NC(=O)Nc2cccc(C(F)(F)F)c2)cc1	14.6	-88.8*	?	?	11.2µM*	?
CC(C)c1ccc(NC(=O)N2CCc3ccccc3C2)cc1	-6.8	-59.1*	-0.4%	-26.3%	-14.2%	-5.7%
O=C(c1ccco1)N1CCN(C(=O)C2CC2)CC1	-7.8	3.0	14.5%	18.3%	14.3%	16.5%
COc1cc(NC(=O)c2cccc(C)c2)c(OC)cc1NC(=O)CN1CCCCC1	-18.5	-62.2*	-1.5%	-10.8%	-27.1%	-6.2%
O=C(Nc1cccnc1)c1ccc(Cl)c(S(=O)(=O)N2CCc3ccccc32)c1	8.6	-0.2	4.6%	-0.3%	3.55µM*	-30.6%
Cc1ccc(C23CC4CC(CC(NC(=O)NCCN(C)C)(C4)C2)C3)cc1	15.7	-6.8	20.6µM*	?	-102.9%	?
C/C(=N/Nc1cc(-c2ccccc2)nc(-c2ccccc2)n1)c1ccc(O)cc1	19.7	-105.3*	-16.2%	?	-111.6%	?
COc1ccc2sc(NC(C)=O)nc2c1	-2.8	-21.8	-1.4%	-0.6%	-14.9%	10.2%
O=C(Nc1ccc(Br)cc1)c1ccc(F)c(S(=O)(=O)NCc2cccs2)c1	7.0	-55.0*	?	?	-11.9%	?
O=C(Nc1cccnc1)Nc1cc(Cl)cc(Cl)c1	-22.8	-100.9*	1.3%	-8.1%	-36.2%	?
SMILES	Giardia kill	IL-1B inflam inh	HT1080-NT tox	HT1080 IDH1KD tx	HepG2 viability	TGFb SMAD3 inh
C[C@]12C=CC(=O)C=C1CC[C@@H]1[C@@H]2[C@@H](O)C[C@@]2(C)[C@H]1CC[C@]2(O)C(=O)COC(=O)CCC(=O)NCCc1ccc(O)cc1	-2.5	-56.3*	?	?	5.0%	4.4%
Cc1ccc(NC(=O)Cn2c(O)c(N=NC(=O)c3cc4ccccc4cc3O)c3ccccc32)cc1	-11.3	-94.7*	20.6µM*	?	-42.1%	0.0%
c1ccc2c(c1)Nc1ccncc1S2	-1.7	-94.1*	-28.1%	-19.3%	30.9%	?
O=C(CCN1C(=O)/C(=C/c2ccccc2Cl)SC1=S)Nc1ccccn1	0.4	-10.1	-2.7%	0.4%	-29.8%	-10.5%
CCOC(=O)C1=C[C@@H](C2CCCCC2)N(S(=O)(=O)c2ccc([N+](=O)[O-])cc2)[C@H]1c1ccccc1	/	-18.7	?	8.2µM*	-9.8%	?
CC(=O)Nc1ccc(NC(=O)C2(C)Cc3c(-c4ccc5c(c4)OCO5)ccnc3O2)cc1 (stereo not drawn)	/	0.0	-11.0%	-17.4%	-8.8%	14.3%
CC(C)CN(C(=O)COC(=O)c1ccc2c(c1)OCO2)c1c(N)n(Cc2ccccc2)c(=O)[nH]c1=O	-14.6	-55.0*	-5.5%	-4.8%	-16.6%	2.3%
Cc1ccc(CNC(=O)NC23CC4CC(CC(C4)C2)C3)cc1	37.1	-12.1	-0.4%	15.9%	-11.3%	-1.8%
O=C(O)/C=C\C(=O)Nc1ccc(N2CCN(c3ccc(Cl)c(Cl)c3)CC2)cc1	2.3	-71.1*	-18.4%	-4.3%	-30.3%	-11.7%
Cc1ccc(Nc2nc(Cl)nc(N(C)C#N)n2)cc1	5.0	-114.3*	?	?	-59.1%	0.0%
COc1cc(C2C(C#N)=C(N)N(c3cccnc3)C3=C2C(=O)CCC3)ccc1O (stereo not drawn)	-6.5	-59.1*	2.3%	25.7%	9.8%	-5.4%
O=C(Nc1ccc(OC(F)(F)F)cc1)c1ccc2nc[nH]c2c1	37.2	21.2	3.7%	3.0%	-23.9%	-5.0%
CC(C)N1CCN(C(=O)c2ccc([N+](=O)[O-])cc2)CC1	25.0	-1.6	9.5%	7.4%	11.2µM*	-18.7%
CCOC(=O)C1=C(C)N(CC)C(=S)NC1c1ccc(Cl)cc1 (stereo not drawn)	12.5	-9.2	18.3%	3.0%	-4.3%	1.0%
CN(c1cccc(Cl)c1)S(=O)(=O)c1cccc(C(=O)Nc2nc3ccccc3[nH]2)c1	-10.1	-61.9*	?	?	0.7%	-5.0%
Fc1cccc(Cc2c(-c3ccco3)nc3ccc(Cl)cn23)c1	/	?	?	?	-50.6%	?
COc1ccc2nc(NC(=O)Nc3ccccc3)sc2c1	6.2	-60.0*	?	-21.6%	-30.2%	?
CCCCN1C(=O)NC2NC(=O)NC21 (stereo not drawn)	-11.8	-91.7*	6.8%	8.3%	4.3%	1.7%
CCCCN1C(=O)C2Cc3c([nH]c4ccccc34)CN2C1=S (stereo not drawn)	-2.4	-88.4*	-2.1%	-19.4%	1.4%	103.4%
